{"source": "the supplement of paper PMC4022240", "binders": {"B1": {"name": "H3 11-23 T G G K A P Rcit Kac Q L A T K (peptide)", "chain": "TGGKAPRKQLATK"}, "B2": {"name": "H3 11-23 T G G Kme3 A P Rcit K Q L A T K (peptide)", "chain": "TGGKAPRKQLATK"}, "B3": {"name": "H3 11-23 T G G Kme3 A P Rme2s K Q L A T K (peptide)", "chain": "TGGKAPRKQLATK"}, "B4": {"name": "H3 11-23 T G G K A P R Kme3 Q L A T K (peptide)", "chain": "TGGKAPRKQLATK"}, "B5": {"name": "H3 11-23 T G G K A P R Kme Q L A T K (peptide)", "chain": "TGGKAPRKQLATK"}}, "assay_in_all_cases": "peptide microarray binding signal (635 nm), min-max normalized on array (fraction of array maximum); higher = stronger binding", "details_in_all_cases": "peptide region: H3 11-23", "key": {"[1]": {"target": "T1, HaloTag-ATRX ADD domain (163-292)", "T1 chain": "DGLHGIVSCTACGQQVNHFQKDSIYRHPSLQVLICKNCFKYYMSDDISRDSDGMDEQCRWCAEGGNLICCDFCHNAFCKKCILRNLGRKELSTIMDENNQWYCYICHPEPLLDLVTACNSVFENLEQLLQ", "outline": "(§1)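 For each library, binding signal was taken as the triplicate-spot mean intensity and then min-max scaled. Spots of histone 13-mer peptide–cellulose conjugates on nitrocellulose, printed in triplicate with a Cy3 tracer, were probed for 1 h at 4°C with either biotin-labelled HaloTag reader fusions (10 nM to 1 μM) and streptavidin-Alexa Fluor 647 or rabbit histone antibodies (1:10,000 to 1:2,000) and anti-rabbit Alexa 647. Readout at 635 nm came from an Axon GenePix 4000B.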"}, "[2]": {"target": "HaloTag-ING2 PHD (mouse Ing2 200-280)", "outline": "as §1"}, "[3]": {"target": "anti-H3K4me3 antibody ab8580", "outline": "as §1"}, "[4]": {"target": "anti-H3K9me3 antibody ab8898", "outline": "as §1"}, "[5]": {"details": "peptide modifications: H3R17cit H3K18ac, binder concentration: 1:2,000 dilution"}, "[6]": {"details": "peptide modifications: H3R17cit H3K18ac, binder concentration: 1:10,000 dilution"}, "[7]": {"details": "peptide modifications: H3K14me3 H3R17cit, binder concentration: 1:2,000 dilution"}, "[8]": {"details": "peptide modifications: H3K14me3 H3R17cit, binder concentration: 1:10,000 dilution"}, "[9]": {"details": "peptide modifications: H3K14me3 H3R17me2s, binder concentration: 1:2,000 dilution"}, "[10]": {"details": "peptide modifications: H3K14me3 H3R17me2s, binder concentration: 1:10,000 dilution"}, "[11]": {"details": "peptide modifications: H3K18me3, binder concentration: 1:2,000 dilution"}, "[12]": {"details": "peptide modifications: H3K18me3, binder concentration: 1:10,000 dilution"}, "[13]": {"details": "peptide modifications: H3K18me1, binder concentration: 1:2,000 dilution"}, "[14]": {"details": "peptide modifications: H3K18me1, binder concentration: 1:10,000 dilution"}}, "note": "± gives the standard deviation.", "data": [{"binder": "B1", "values": [{"measurement": "peptide microarray binding signal", "setting": "[1]; peptide modifications: H3R17cit H3K18ac, binder concentration: 50 nM", "result": "0.00473 ± 9.3e-05"}, {"measurement": "peptide microarray binding signal", "setting": "[1]; peptide modifications: H3R17cit H3K18ac, binder concentration: 500 nM", "result": "0.0124 ± 0.00036"}, {"measurement": "peptide microarray binding signal", "setting": "[2]; peptide modifications: H3R17cit H3K18ac, binder concentration: 10 nM", "result": 0.00364}, {"measurement": "peptide microarray binding signal", "setting": "[2]; peptide modifications: H3R17cit H3K18ac, binder concentration: 100 nM", "result": "0.0114 ± 0.0017"}, {"measurement": "peptide microarray binding signal", "setting": "[3]; [5]", "result": "0.003 ± 0.00042"}, {"measurement": "peptide microarray binding signal", "setting": "[3]; [6]", "result": "0.0028 ± 0.00011"}, {"measurement": "peptide microarray binding signal", "setting": "[4]; [5]", "result": "0.000634 ± 2.6e-05"}, {"measurement": "peptide microarray binding signal", "setting": "[4]; [6]", "result": "0.000865 ± 2.4e-05"}]}, {"binder": "B2", "values": [{"measurement": "peptide microarray binding signal", "setting": "[1]; peptide modifications: H3K14me3 H3R17cit, binder concentration: 50 nM", "result": "0.00273 ± 3.1e-05"}, {"measurement": "peptide microarray binding signal", "setting": "[1]; peptide modifications: H3K14me3 H3R17cit, binder concentration: 500 nM", "result": "0.003095 ± 2.4e-05"}, {"measurement": "peptide microarray binding signal", "setting": "[2]; peptide modifications: H3K14me3 H3R17cit, binder concentration: 10 nM", "result": "0.00603 ± 0.00019"}, {"measurement": "peptide microarray binding signal", "setting": "[2]; peptide modifications: H3K14me3 H3R17cit, binder concentration: 100 nM", "result": "0.00709 ± 0.00015"}, {"measurement": "peptide microarray binding signal", "setting": "[3]; [7]", "result": "0.00325 ± 7.6e-05"}, {"measurement": "peptide microarray binding signal", "setting": "[3]; [8]", "result": "0.00257 ± 6e-05"}, {"measurement": "peptide microarray binding signal", "setting": "[4]; [7]", "result": "0.00877 ± 0.0011"}, {"measurement": "peptide microarray binding signal", "setting": "[4]; [8]", "result": "0.00519 ± 0.00016"}]}, {"binder": "B3", "values": [{"measurement": "peptide microarray binding signal", "setting": "[1]; peptide modifications: H3K14me3 H3R17me2s, binder concentration: 50 nM", "result": "0.0074 ± 0.0004"}, {"measurement": "peptide microarray binding signal", "setting": "[1]; peptide modifications: H3K14me3 H3R17me2s, binder concentration: 500 nM", "result": "0.0114 ± 0.00062"}, {"measurement": "peptide microarray binding signal", "setting": "[2]; peptide modifications: H3K14me3 H3R17me2s, binder concentration: 10 nM", "result": "0.0227 ± 0.00044"}, {"measurement": "peptide microarray binding signal", "setting": "[2]; peptide modifications: H3K14me3 H3R17me2s, binder concentration: 100 nM", "result": "0.0342 ± 0.0024"}, {"measurement": "peptide microarray binding signal", "setting": "[3]; [9]", "result": "0.0208 ± 0.0037"}, {"measurement": "peptide microarray binding signal", "setting": "[3]; [10]", "result": "0.0151 ± 0.00082"}, {"measurement": "peptide microarray binding signal", "setting": "[4]; [9]", "result": "0.021 ± 0.0014"}, {"measurement": "peptide microarray binding signal", "setting": "[4]; [10]", "result": "0.0116 ± 0.00028"}]}, {"binder": "B4", "values": [{"measurement": "peptide microarray binding signal", "setting": "[1]; peptide modifications: H3K18me3, binder concentration: 50 nM", "result": "0.0107 ± 0.00077"}, {"measurement": "peptide microarray binding signal", "setting": "[1]; peptide modifications: H3K18me3, binder concentration: 500 nM", "result": "0.0257 ± 0.0005"}, {"measurement": "peptide microarray binding signal", "setting": "[2]; peptide modifications: H3K18me3, binder concentration: 10 nM", "result": "0.00937 ± 0.00052"}, {"measurement": "peptide microarray binding signal", "setting": "[2]; peptide modifications: H3K18me3, binder concentration: 100 nM", "result": "0.0178 ± 0.0018"}, {"measurement": "peptide microarray binding signal", "setting": "[3]; [11]", "result": "0.257 ± 0.035"}, {"measurement": "peptide microarray binding signal", "setting": "[3]; [12]", "result": "0.263 ± 0.14"}, {"measurement": "peptide microarray binding signal", "setting": "[4]; [11]", "result": "0.0698 ± 0.0096"}, {"measurement": "peptide microarray binding signal", "setting": "[4]; [12]", "result": "0.0292 ± 0.0022"}]}, {"binder": "B5", "values": [{"measurement": "peptide microarray binding signal", "setting": "[1]; peptide modifications: H3K18me1, binder concentration: 50 nM", "result": "0.00433 ± 0.00015"}, {"measurement": "peptide microarray binding signal", "setting": "[1]; peptide modifications: H3K18me1, binder concentration: 500 nM", "result": "0.0187 ± 0.00044"}, {"measurement": "peptide microarray binding signal", "setting": "[2]; peptide modifications: H3K18me1, binder concentration: 10 nM", "result": "0.00979 ± 0.0017"}, {"measurement": "peptide microarray binding signal", "setting": "[2]; peptide modifications: H3K18me1, binder concentration: 100 nM", "result": "0.0252 ± 0.0035"}, {"measurement": "peptide microarray binding signal", "setting": "[3]; [13]", "result": "0.00217 ± 0.00021"}, {"measurement": "peptide microarray binding signal", "setting": "[3]; [14]", "result": "0.00108 ± 1.9e-05"}, {"measurement": "peptide microarray binding signal", "setting": "[4]; [13]", "result": "0.00293 ± 8.2e-05"}, {"measurement": "peptide microarray binding signal", "setting": "[4]; [14]", "result": "0.00173 ± 6e-05"}]}]}
